Only some compounds are listed: those with a hit (about 12% of all), similar ones and a draw of the others.
Pf growth 48h: Primary qHTS for delayed death inhibitors of the malarial parasite plastid, 48 hour incubation | Potency, µM (titrated, usually from 28.7 µM), most hits filed as inhibitors | P. falciparum luciferase growth in erythrocytes, 48 h | 310,000 tested, 5.9% active
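Read-out is firefly luciferase luminescence from an integrated reporter in P. falciparum, so falling signal marks reduced parasite growth. Infected erythrocytes were at 2% hematocrit and 0.1% parasitemia (final) in Albumax-supplemented RPMI 1640.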
Sm TGR block: qHTS Assay for the Inhibitors of Schistosoma Mansoni Peroxiredoxins; 360,000 tested, 3% active; purified TGR, DTNB reduction, TNB absorbance 405 nm; AID 485364, 2010; Potency, µM (titrated, usually from 114 µM), hits mostly inhibitors; Schistosoma mansoni thioredoxin glutathione reductase (TGR), Q962Y6; also: nearly all actives have a fitted effect of over 60% in size
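First, TGR (20 nM dispensed) and NADPH were mixed with compound. Second, a 15 min room-temperature incubation followed. Third, further NADPH and then DTNB were added to start the reaction. Finally, TNB absorbance was monitored kinetically.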
Pf growth 96h: Primary qHTS for delayed death inhibitors of the malarial parasite plastid, 96 hour incubation; P. falciparum luciferase reporter growth, 96 h; Potency, µM (titrated, usually from 28.7 µM), hits mostly inhibitors; 320,000 tested, 6.9% active; AID 504834, 2011
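Readout is luminescence from an integrated firefly luciferase in P. falciparum. Red cells, 2% hematocrit and 0.05% parasitemia final, were cultured with compound through two parasite generations (96 hours) at 37 C, 5% CO2.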
SARS PLpro yeast: qHTS of Yeast-based Assay for SARS-CoV PLP; S. cerevisiae expressing SARS-CoV PLpro, growth rescue; AID 485353, 2010; 330,000 tested, 0.19% active; Potency, µM (series often up to 32.9 µM), actives largely listed as activators; calls by dose curve; also: nearly all actives have a fitted effect of over 55% in size
Numbers stand for hits; n = inactive; u = inconclusive; x = no result shown; ! = a repeat was not active; [ ] = dose if it differs, or a comment. Unless noted, calls follow the shape of the dose curve; as a rule, active = well fitted curve in the direction sought with a large enough effect; inconclusive = small, poorly fitted or top-dose-only effect, or another doubt; inactive = no such curve, though single readings can be large; an effect the other way counts as inactive or inconclusive.

SMILES	Pf growth 48h	Sm TGR block	Pf growth 96h	SARS PLpro yeast
C=CCn1c(SCC(=O)Nc2cccc(S(N)(=O)=O)c2)nnc1C1CCCCC1	n	n	n	n
Cc1ccc(NC(=O)Cn2nnc(C(=O)NCc3cccs3)c2N)cc1Cl	n	n	9.3µM	n
O=C(NCc1ccccn1)[C@@H]1C[C@H]1[C@@H](NP(=O)(c1ccccc1)c1ccccc1)c1ccccc1	n	n	u	n
Cc1cccnc1NC(=O)CCNC(=O)c1ccccc1Cl	n	n	n	n
N#Cc1nc(-c2ccc(COc3ccccc3)o2)oc1NCc1cccnc1	x	n	x	x
CC(=O)N1CCN(S(=O)(=O)c2cccc(C(=O)N(Cc3ccccc3)c3ccc(C)cc3)c2)CC1	5.86µM	n	u	n
COc1ccc(CN2CCNC(=O)C2CC(=O)NC2CCCCCCC2)cc1OC (centres undefined)	12µM	u	n	n
Cc1ccccc1-n1c(SCc2cc(=O)n3ccccc3n2)nc2[nH]ncc2c1=O	u	n	13µM	n
CCN1CCN(CCCNC(=O)c2ccc3c(c2)N(Cc2ccc(C)cc2)CCS3)CC1	17µM	n	u	n
COC(=O)C1=C(c2cccc(C#N)c2)C[C@@H]2CC[C@H]1N2C(=O)N1CCc2cc(OC)c(OC)cc2C1	u	n	u	n
COc1ccc(S(=O)(=O)NCCS(=O)(=O)N2CCN(c3ccccc3)CC2)cc1OC	x	n	x	x
COc1ccccc1CNS(=O)(=O)CCNC(=O)c1ccccc1	n	n	n	n
CCOC(=O)c1ccc(Nc2nc(N)c3cc(OC)c(OC)cc3n2)cc1	1.04µM	n	n	n
COC(=O)[C@@H](N)Cc1ccc(O)c(O)c1	u	n	9.53µM!	x
Cc1ccc(NCc2nnc(SCC(=O)NCc3ccco3)n2CC2CCCO2)cc1Cl (centres undefined)	n	50.1µM	n	n
O=S(=O)(c1cnc(Cl)c(Cl)c1)N1CCc2ccccc21	n	4µM	u	n
Cc1noc(C)c1COC(=O)CCOc1ccccc1	n	n	n	n
CCCCCCCCn1c(=O)c(C(=O)OC)c(N)c2ccccc21	15µM	n	u	n
Cc1oc(-c2ccccc2F)nc1CS(=O)(=O)CC(=O)N1CCCCCC1	n	11.2µM	u	n
NC(=O)C1CCN(c2nc(-c3cccs3)cs2)CC1	n	n	n	n
Cc1cccc(-n2cnc3cc(C(=O)NCc4ccccc4Cl)ccc32)c1	x	n	x	x
CN(C)S(=O)(=O)c1cccc(NC(=O)c2ccc(S(=O)(=O)N3CCCCC3)cc2)c1	u	n	u	n
Cc1ncc(CN2CCCC(C(=O)Nc3ccc(-c4ccco4)cc3)C2)n1C (centres undefined)	n	n	n	n
N/C(=N\OC(=O)c1cccc(Br)c1)c1ccc(Br)cc1	n	n	1.85µM	n
COC(=O)CC1(C(=O)OC)Oc2ccc(Br)cc2C(=O)N1c1cc(Cl)cc(Cl)c1 (centres undefined)	5.22µM	n	9.28µM	n
SMILES	Pf growth 48h	Sm TGR block	Pf growth 96h	SARS PLpro yeast
Cc1ccccc1C(=O)O/N=C/c1c(N2CCOCC2)n(C)c2ccccc12	2.6µM	n	2.3µM	n
COc1ccc(N=C2NC(=O)/C(=C\c3ccco3)S2)cc1	u	28µM	n	n
CN(C)CC(=O)Nc1cc(C(F)(F)F)ccc1Cl	n	n	n	n
C=CCNC(=O)CN(c1cc(Cl)ccc1OC)S(=O)(=O)c1ccc(C)c([N+](=O)[O-])c1	2.62µM	n	n	n
CC12CC3CC(C)(C1)CC(C(=O)NCc1ccco1)(C3)C2	n	n	n	n
Cc1cc(Br)ccc1OCCCCN1CCC(C)CC1	14.7µM	n	n	n
O=C1CC(Nc2ccc(N3CCOCC3)cc2)C(=O)N1c1ccccc1F (centres undefined)	n	40µM	n	n
Cc1ccccc1NC(=O)Nc1ccc2c(c1)CCC2	n	n	n	u
COC(=O)C1=C(c2cccc(OCc3ccccc3)c2)C[C@@H]2CC[C@H]1N2C(=O)NCc1ccc2[nH]ccc2c1	13µM	n	u	n
CC(=O)Nc1cccc(NS(=O)(=O)Cc2ccc(Cl)cc2)c1	n	n	14.7µM	n
CCS(=O)(=O)N1CCN(C(=O)c2cccc3ccccc23)CC1	n	n	n	n
CN1CCc2nc3sc(C#N)c(N)c3c(-c3cccs3)c2C1	13.1µM	u	x	n
Cc1ccc(NC(=S)Nc2cccc3cnccc23)c(C)c1	n	n	n	n
CCN(CC)C(=O)c1ccc(NC(=O)c2cc(S(=O)(=O)N3CCCCCC3)ccc2OC)cc1	7.4µM	n	9.3µM	n
CC(C)(C)C(=O)Nc1ccc(C(=O)CN2C(=O)NC3(CCOc4ccccc43)C2=O)cc1 (centres undefined)	u	n	u	n
O=c1c(Cl)nc2cc(Cl)ccc2n1CCNc1ncc(C(F)(F)F)cc1Cl	13.1µM	n	u	n
COc1ccc(C2/C=C\CN(C(=O)C3CCCC3)[C@H](Cc3ccccc3)C(=O)N2Cc2ccc(F)cc2)cc1 (some centres undefined)	8.3µM	n	10µM	n
CC(=O)NC(CC(=O)NNC(=O)c1cccs1)c1ccccc1 (centres undefined)	n	n	n	n
CN(Cc1ccco1)C(=O)CN1C(=O)NC(c2ccccc2)(c2ccccc2)C1=O	u	35µM	u	n
CCn1c(=O)c(C(=O)NCc2ccccc2)c(O)c2ccccc21	u	n	n	n
COc1ccc(Nc2nnc(SCC3CCCCO3)s2)cc1 (centres undefined)	3.7µM	n	13µM	n
CCNc1nc(NCC)nc(OCCOC(C)=O)n1	n	n	4.15µM	n
Clc1ccc(C[n+]2csc3ccccc32)cc1	n	4.5µM	n	n
CCCCOC(=O)c1ccc(NC(=O)c2c(Cl)ccc(Cl)c2OC)cc1	n	n	5.22µM	n
O=C(Nc1ccc(NC(=O)c2ccco2)c(Cl)c1)c1ccccc1	n	n	n	n
SMILES	Pf growth 48h	Sm TGR block	Pf growth 96h	SARS PLpro yeast
COc1cc(OC)cc(C(=O)OCC(=O)NC2CCCCCC2)c1	n	n	n	n
CCc1cccc2cc3c(N)c(C(=O)Nc4ccc(S(=O)(=O)N5CCCC5)cc4)sc3nc12	11.7µM	n	u	n
COc1ccc(CCN(C)C(=O)C2CCCN(C3CCN(Cc4ccccc4)CC3)C2)cc1OC (centres undefined)	n	n	n	n
Cc1nn(C)cc1C1C(C#N)=C(N)N(c2ccc(F)c([N+](=O)[O-])c2)C2=C1C(=O)CCC2 (centres undefined)	u	u	9.3µM	n
CCn1c(C)c(C(C)=O)c(N2CCC(C(N)=O)CC2)nc1=S	n	n	n	x
COc1ccc(C2=NN(C(=O)CCC(=O)O)C(c3ccccc3)C2)cc1 (centres undefined)	n	n	u	n
CN(C)CCN(C(=O)c1ccc2c(c1)CCCC2)c1nc2cc3c(cc2s1)OCCO3	n	n	n	n
Cc1ccc(NS(=O)(=O)c2cccc(C(=O)NCC(c3ccc(F)cc3)N3CCOCC3)c2)cc1 (centres undefined)	u	n	u	n
CCCCC(=O)O[C@]1(C(=O)CO)CCC2C3CCC4=CC(=O)CCC4(C)C3C(O)CC21C (some centres undefined)	n	x	u	x
CC(=O)Nc1ccc(S(=O)(=O)/N=C2/NC(=O)/C(=C\c3ccco3)S2)cc1	n	14µM	u	n
N#CC1=C(N)N(c2ccc(Br)cc2)C2=C(C(=O)CCC2)C1c1cccnc1 (centres undefined)	u	40µM	n	n

High-throughput results from PubChem BioAssay.
